Assay results published in PubChem BioAssay (Tox21).
Inconclusive results are not listed. Activity calls are given as the source filed them. The call rests on the fitted dose curve; in most records, active means well fitted curve in the direction sought with a large enough effect in the repeat runs; inconclusive means weak or mixed curves; inactive means no such curve, though single readings can be large; an effect the other way counts as inactive or inconclusive.

Legend:
[1] = qHTS RealTime-Glo MT Cell Viability Assay in HepG2 cells - 24 hour (AID 1224867); further: nearly all actives have a fitted effect of over 50% in size
Procedure, shortened: (§1)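 qHTS, HepG2, 600 cells/well, RealTime-Glo (NanoLuc + prosubstrate) added with cells; 5 h preincubation; DMSO compound addition; 37 C; luminescence at 0/8/16/24/32/40 h.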

[2] = qHTS RealTime-Glo MT Cell Viability Assay in HEK293 cells - 32 hour (AID 1224868); further: top concentration of the series differs between compounds; nearly all actives have a fitted effect of over 50% in size
Procedure, shortened: (§2)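 Assay medium contained NanoLuc luciferase plus cell-permeant prosubstrate, added with HEK293 cells at 600 cells/well. After 5 h at 37 C/5% CO2 compounds were added; plates stayed at 37 C for 40 h with serial luminescence reads.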

[3] = A CellTox Green Cytotoxicity Assay to monitor cytotoxicity in HEK293 cells - 0 hour (AID 1224869); further: nearly all actives have a fitted effect of over 50% in size
Procedure, shortened: (§3)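 Fluorescence intensity, read at 0, 8, 16, 24, 32 and 40 h of compound treatment, reflected dye binding to DNA of dead HEK293 cells; compounds (23 nL, DMSO) were added 5 h after plating cells with reagent.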

[4] = qHTS RealTime-Glo MT Cell Viability Assay in HepG2 cells - 40 hour (AID 1224870); further: nearly all actives have a fitted effect of over 50% in size
Procedure, shortened: (§4)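 HepG2 cells mixed with RealTime-Glo MT reagents (NanoLuc plus cell-permeant prosubstrate) were seeded at 600 cells/well, incubated 5 h at 37 C/5% CO2, then pinned with compounds in DMSO; nonlytic luminescence tracked viability during 40 h treatment.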

[5] = A CellTox Green Cytotoxicity Assay to monitor cytotoxicity in HEK293 cells - 40 hour (AID 1224871); further: nearly all actives have a fitted effect of over 45% in size
Procedure, shortened: as §3

[6] = qHTS RealTime-Glo MT Cell Viability Assay in HEK293 cells - 16 hour (AID 1224872)
Procedure, shortened: as §2

[7] = qHTS RealTime-Glo MT Cell Viability Assay in HepG2 cells - 8 hour (AID 1224873); further: nearly all actives have a fitted effect of over 55% in size
Procedure, shortened: as §4

[8] = qHTS RealTime-Glo MT Cell Viability Assay in HEK293 cells - 40 hour (AID 1224874); conditions: RealTime-Glo luminescence; max response: hits give low values; further: nearly all actives have a fitted effect of over 50% in size
Procedure, shortened: (§5)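 Viable HEK293 cells reduce a cell-permeant prosubstrate; the product diffuses out and is consumed by NanoLuc in the medium to give light. Compounds went in after a 5 h incubation and plates were read over the treatment course.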

[9] = A CellTox Green Cytotoxicity Assay to monitor cytotoxicity in HepG2 cells - 16 hour (AID 1224876); further: nearly all actives have a fitted effect of over 45% in size
Procedure, shortened: (§6)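 Using 1536-well format, dye-containing HepG2 suspension was seeded, allowed 5 h at 37 C/5% CO2, dosed by pintool with compounds, positive and negative controls, and imaged for fluorescence across 40 h.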

[10] = qHTS RealTime-Glo MT Cell Viability Assay in HepG2 cells - 32 hour (AID 1224877); further: nearly all actives have a fitted effect of over 55% in size
Procedure, shortened: as §1

[11] = A CellTox Green Cytotoxicity Assay to monitor cytotoxicity in HepG2 cells - 24 hour (AID 1224878); further: nearly all actives have a fitted effect of over 45% in size
Procedure, shortened: as §6

[12] = A CellTox Green Cytotoxicity Assay to monitor cytotoxicity in HepG2 cells - 40 hour (AID 1224879); further: nearly all actives have a fitted effect of over 40% in size
Procedure, shortened: as §6

[13] = qHTS RealTime-Glo MT Cell Viability Assay in HEK293 cells - 0 hour (AID 1224880); further: top concentration of the series differs between compounds; nearly all actives have a fitted effect of over 45% in size
Procedure, shortened: as §5

[14] = A CellTox Green Cytotoxicity Assay to monitor cytotoxicity in HEK293 cells - 32 hour (AID 1224881); further: nearly all actives have a fitted effect of over 40% in size
Procedure, shortened: as §3

[15] = A CellTox Green Cytotoxicity Assay to monitor cytotoxicity in HepG2 cells - 0 hour (AID 1224882); further: nearly all actives have a fitted effect of over 35% in size
Procedure, shortened: as §6

[16] = A CellTox Green Cytotoxicity Assay to monitor cytotoxicity in HepG2 cells - 32 hour (AID 1224883); further: nearly all actives have a fitted effect of over 50% in size
Procedure, shortened: as §6

[17] = qHTS RealTime-Glo MT Cell Viability Assay in HepG2 cells - 16 hour (AID 1224885); further: nearly all actives have a fitted effect of over 50% in size
Procedure, shortened: as §1

[18] = A CellTox Green Cytotoxicity Assay to monitor cytotoxicity in HEK293 cells - 24 hour (AID 1224875)
Procedure, shortened: as §3

[19] = A CellTox Green Cytotoxicity Assay to monitor cytotoxicity in HEK293 cells - 8 hour (AID 1224884); further: nearly all actives have a fitted effect of over 35% in size
Procedure, shortened: as §3
On the % scale 0 is the no-effect control and ±100 the full control effect.

O=C(Nc1cccc(C2=NCCN2)c1)Nc1cccc(C2=NCCN2)c1
inactive: activity change, negative = cytotoxicity [1] 1.81% [at 15.8 µM] | activity change, negative = cytotoxic [2] -5.26% [at 15.8 µM] | cytotoxicity [3] -3.81% [at 15.8 µM] | activity change, negative = cytotoxic [4] 2.87% [at 15.8 µM] | cytotoxicity increase [5] -2.61% [at 15.8 µM] | activity change, negative = cytotoxicity [6] -0.101% [at 15.8 µM] | viability change, negative = cytotoxic [7] 1.42% [at 15.8 µM] | max response [8] -2.84% | cytotoxicity increase [9] -11.3% [at 15.8 µM] | activity change, negative = cytotoxic [10] 2.71% [at 15.8 µM] | cytotoxicity [11] -8.34% [at 15.8 µM] | cytotoxicity increase [12] -7.03% [at 15.8 µM] | activity change, negative = cytotoxicity [13] -5.15% [at 15.8 µM] | cytotoxicity increase [14] -2.02% [at 15.8 µM] | cytotoxicity [15] -0.131% [at 15.8 µM] | cytotoxicity increase [16] -8.68% [at 15.8 µM] | activity change, negative = cytotoxic [17] 0.713% [at 15.8 µM]

C=CCCCCCCCCCCC
inactive: activity change, negative = cytotoxicity [1] 0.824% [at 6.97 µM] | activity change, negative = cytotoxic [2] 7.22% [at 6.97 µM] | cytotoxicity [3] 3.23% [at 6.97 µM] | activity change, negative = cytotoxic [4] -0.414% [at 6.97 µM] | cytotoxicity increase [5] 0.236% [at 6.97 µM] | activity change, negative = cytotoxicity [6] 6.31% [at 6.97 µM] | viability change, negative = cytotoxic [7] 1.47% [at 6.97 µM] | max response [8] 6.19% | activity change [18] -0.54% [at 6.97 µM, hits give high values] | cytotoxicity increase [9] -0.067% [at 6.97 µM] | activity change, negative = cytotoxic [10] -0.401% [at 6.97 µM] | cytotoxicity [11] 0.49% [at 6.97 µM] | cytotoxicity increase [12] 1.74% [at 6.97 µM] | activity change, negative = cytotoxicity [13] 4.11% [at 6.97 µM] | cytotoxicity increase [14] -0.213% [at 6.97 µM] | cytotoxicity [15] 1.75% [at 6.97 µM] | cytotoxicity increase [16] 1.86% [at 6.97 µM] | cytotoxicity increase [19] 2.18% [at 6.97 µM] | activity change, negative = cytotoxic [17] -0.787% [at 6.97 µM]

Nc1ccnc(=O)[nH]1
inactive: outcome [1] | Potency [2] | Potency [3] | Potency [5] | Potency [6] | outcome [7] | max response [8] 4.83% | Potency [18] | Potency [9] | outcome [10] | Potency [11] | Potency [12] | outcome [13] | Potency [14] | Potency [15] | Potency [16] | outcome [17]

C[C@H]1O[C@H](O[C@H]2[C@H](O)[C@@H](O)[C@@H](O[C@H]3[C@H](O)[C@@H](O)[C@H](O)O[C@@H]3CO)O[C@@H]2CO)[C@H](O)[C@@H](O)[C@@H]1N[C@H]1C=C(CO)[C@@H](O)[C@H](O)[C@H]1O
inactive: outcome [1] | Potency [2] | Potency [3] | outcome [4] | Potency [5] | Potency [6] | outcome [7] | max response [8] 6.78% | Potency [9] | outcome [10] | Potency [11] | Potency [12] | outcome [13] | Potency [14] | Potency [15] | Potency [16] | Potency [19] | outcome [17]

CCOC(=O)CC(CC(=O)OCC)(OC(C)=O)C(=O)OCC
inactive: outcome [1] | Potency [2] | Potency [3] | Potency [5] | Potency [6] | outcome [7] | max response [8] -6.27% | Potency [18] | Potency [9] | outcome [10] | Potency [11] | Potency [12] | outcome [13] | Potency [14] | Potency [16] | Potency [19] | outcome [17]

CC(=O)Nc1ncc([N+](=O)[O-])s1
inactive: outcome [1] | Potency [2] | Potency [3] | outcome [4] | Potency [5] | Potency [6] | outcome [7] | max response [8] 0.8% | Potency [18] | outcome [10] | Potency [11] | Potency [12] | outcome [13] | Potency [14] | Potency [16] | Potency [19] | outcome [17]

CN(C)CCCNCCC#N
inactive: outcome [1] | Potency [2] | Potency [3] | Potency [5] | Potency [6] | outcome [7] | max response [8] 6.65% | Potency [18] | Potency [9] | outcome [10] | Potency [11] | Potency [12] | outcome [13] | Potency [14] | Potency [16] | Potency [19] | outcome [17]

C=CCOCC(O)CCl (stereo not drawn)
inactive: outcome [1] | Potency [2] | Potency [3] | Potency [5] | Potency [6] | outcome [7] | max response [8] 0.946% | Potency [18] | Potency [9] | outcome [10] | Potency [11] | Potency [12] | outcome [13] | Potency [14] | Potency [15] | Potency [16] | Potency [19] | outcome [17]

Nc1c(NC/C=C\COc2cc(CN3CCCCC3)ccn2)c(=O)c1=O
inactive: activity change, negative = cytotoxicity [1] 1.59% [at 15.8 µM] | activity change, negative = cytotoxic [2] 2.38% [at 15.8 µM] | cytotoxicity [3] -1.89% [at 15.8 µM] | activity change, negative = cytotoxic [4] 1.19% [at 15.8 µM] | cytotoxicity increase [5] 6.78% [at 15.8 µM] | activity change, negative = cytotoxicity [6] 2.61% [at 15.8 µM] | viability change, negative = cytotoxic [7] 6.05% [at 15.8 µM] | max response [8] -0.39% | activity change [18] 3.31% [at 15.8 µM, hits give high values] | cytotoxicity increase [9] -12.5% [at 15.8 µM] | activity change, negative = cytotoxic [10] 0.449% [at 15.8 µM] | cytotoxicity [11] -15.2% [at 15.8 µM] | cytotoxicity increase [12] -13.3% [at 15.8 µM] | activity change, negative = cytotoxicity [13] 11.6% [at 15.8 µM] | cytotoxicity increase [14] 6.07% [at 15.8 µM] | cytotoxicity [15] -10.4% [at 15.8 µM] | cytotoxicity increase [16] -13.1% [at 15.8 µM] | activity change, negative = cytotoxic [17] 3.45% [at 15.8 µM]

O=C(O)c1c(Cl)ccc(Cl)c1Cl
inactive: outcome [1] | Potency [2] | Potency [3] | outcome [4] | Potency [5] | Potency [6] | outcome [7] | max response [8] 5.49% | Potency [18] | Potency [9] | outcome [10] | Potency [11] | Potency [12] | outcome [13] | Potency [14] | Potency [15] | Potency [16] | outcome [17]

CCOC(=O)C(=O)c1csc(NC=O)n1
inactive: outcome [1] | Potency [2] | Potency [3] | outcome [4] | Potency [5] | Potency [6] | outcome [7] | max response [8] 0.45% | Potency [18] | Potency [9] | outcome [10] | Potency [11] | Potency [12] | outcome [13] | Potency [14] | Potency [15] | Potency [16] | outcome [17]

Cc1ccccc1N1CCN(CCc2nnc3n2CCCC3)CC1
inactive: outcome [1] | Potency [2] | Potency [3] | Potency [5] | Potency [6] | outcome [7] | max response [8] -6.94% | Potency [18] | Potency [9] | outcome [10] | Potency [11] | Potency [12] | outcome [13] | Potency [14] | Potency [15] | Potency [16] | Potency [19] | outcome [17]

CCCO
inactive: outcome [1] | Potency [2] | Potency [3] | outcome [4] | Potency [5] | Potency [6] | outcome [7] | max response [8] 1.64% | Potency [18] | Potency [9] | outcome [10] | outcome [13] | Potency [14] | Potency [15] | Potency [19] | outcome [17]

NS(=O)(=O)c1cc2c(cc1Cl)NC(CC1CCCC1)NS2(=O)=O (stereo not drawn)
inactive: outcome [1] | Potency [2] | Potency [3] | outcome [4] | Potency [5] | Potency [6] | outcome [7] | max response [8] 5.55% | Potency [18] | outcome [10] | Potency [12] | outcome [13] | Potency [14] | Potency [19] | outcome [17]
